# Plk1 PBD FP: inhibitors of human Plk1 polo box domain binding; Plk1 PBD phosphopeptide binding, fluorescence polarization; P53350; inhibition, %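 (tested at about 20 µM)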; 0.13% of 97,000 active; in the data active = inhibition above about 34%, passing the limit was not always enough
# Target sequence (P53350 whole entry, looked up, the tested form may be a part): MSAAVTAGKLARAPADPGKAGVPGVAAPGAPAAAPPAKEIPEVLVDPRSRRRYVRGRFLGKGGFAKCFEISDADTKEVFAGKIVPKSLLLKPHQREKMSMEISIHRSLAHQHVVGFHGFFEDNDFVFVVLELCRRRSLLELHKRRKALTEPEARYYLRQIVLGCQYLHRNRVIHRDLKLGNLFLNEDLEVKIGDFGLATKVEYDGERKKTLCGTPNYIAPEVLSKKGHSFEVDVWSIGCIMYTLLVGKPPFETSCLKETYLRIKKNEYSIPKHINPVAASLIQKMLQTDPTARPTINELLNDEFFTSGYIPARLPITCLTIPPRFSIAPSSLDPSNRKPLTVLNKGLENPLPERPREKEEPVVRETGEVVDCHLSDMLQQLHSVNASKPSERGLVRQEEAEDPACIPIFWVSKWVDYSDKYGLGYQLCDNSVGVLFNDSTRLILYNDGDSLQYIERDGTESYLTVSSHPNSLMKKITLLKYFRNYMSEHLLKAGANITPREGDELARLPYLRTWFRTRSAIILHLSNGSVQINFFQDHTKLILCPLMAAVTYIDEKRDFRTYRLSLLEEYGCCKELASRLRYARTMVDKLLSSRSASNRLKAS
# CYP2C9 inh: inhibitors of human CYP2C9; P11712; CYP2C9 Supersomes, luciferin-H conversion, luminescence; AID 777; inhibition, % at 5 µM; 20% of 96,000 active;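 active = blocking of liver enzyme CYP2C9 beyond about 50% at 5 µM, limit read from the data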
# CYP2C19 inh: blocks human cytochrome P450 2C19; P33261; CYP2C19 Supersomes, luciferin-H EGE luminescence, 30 min; inhibition, % at 5 µM; 21% of 96,000 active; AID 778;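 active = CYP2C19 inhibition above a set limit at 5 µM in the primary screen, cut at about 50% in these data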;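 also: plate controls were negative control wells for no effect and 2.5 mM tranylcypromine positive control for full effect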
# CYP2C9 activ: CYP2C9 (human) activation; 1.4% of 96,000 active; activation factor at 5 µM; AID 1024; recombinant CYP2C9, luciferin-H conversion, luminescence; hits give high values; factor 1 = untreated enzyme, 0 = blocked;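 active = activation factor of 2 or more for CYP2C9 at a 5 µM dose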;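 also: 0 = sulfaphenazole-blocked wells and 1 = vehicle-only wells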
# PLK1 inh: blocks human PLK1 kinase activity. P53350. recombinant PLK1 kinase, TR-FRET peptide phosphorylation. inhibition, % at 10 µM. 0.53% of 97,000 active;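 active = inhibition of 50% or more in the single-concentration screen; inactive = inhibition below 50%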;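 also: 0% = DMSO max control and 100% = H-89 dihydrochloride min control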
# CYP2C19 act: activators of human cytochrome P450 2C19; P33261; recombinant CYP2C19, luciferin-H EGE luminescence; hits give high values; 0 = fully inhibited enzyme, 1 = untreated enzyme; activation factor at 5 µM; 96,000 tested, under 10 active; AID 1025;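 active = activation factor of at least 2 at 5 µM in the primary screen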;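 also: 0 = wells with 2.5 mM tranylcypromine and 1 = vehicle-only wells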
# * = called active by the depositor; nt = no result given. An excerpt weighted towards active compounds, which were near 28% of everything screened.
SMILES,Plk1 PBD FP,CYP2C9 inh,CYP2C19 inh,CYP2C9 activ,PLK1 inh,CYP2C19 act
CC(=O)Nc1ccc(SCC(=O)OCC(=O)NC(=O)NCc2ccco2)cc1,-13,66*,20,0.3,-7,0.8
Cc1ccc(-n2c(SCC(=O)NCc3cccs3)nnc2-c2ccoc2C)cc1,-5,78*,93*,0.2,-5,0.1
COn1c(SCc2ccc(C)cc2C)nc2ccccc2c1=O,10,93*,73*,0.1,-8,0.3
C/C(N)=C(\C#N)C(=O)NCc1ccccn1,5,14,3,0.9,-10,1
CC1=C(C(=O)OC(C)C)C(c2ccccn2)n2ncnc2N1 (stereo not given),-11,5,4,1,-1,1
COc1ccc(S(=O)(=O)Nc2ccc(F)c(F)c2)cc1Cl,30,34,61*,0.7,-8,0.4
CCOC(=O)C1=C(CSc2nc(-c3ccccc3)ccc2C#N)OC(N)=C(C#N)C1c1ccccc1 (stereo not given),-9,92*,59*,0.1,-7,0.4
CCOCC(=O)Nc1c(C(=O)Nc2ccc(OC)cc2OC)oc2ccccc12,-21,71*,22,0.3,-6,0.8
Cc1ccc(C(=O)Nc2cc3c(cc2Cl)OCCCO3)cc1,1,nt,nt,nt,-6,nt
Oc1cccc(Nc2nc(NCC3CCCO3)c3ccccc3n2)c1 (stereo not given),-12,60*,51*,0.4,-9,0.5
c1ccc2nc(N3CCOCC3)cnc2c1,18,-5,0,1.1,6,1
CC(=O)Nc1cccc(Oc2ccc(-c3noc(C)n3)cc2)c1,7,57*,76*,0.4,-2,0.2
Cc1sc(NC(=O)CN2CCN(c3ccccn3)CC2)c(C#N)c1C,1,nt,nt,nt,3,nt
CCOC(=O)C1=C(CS(=O)(=O)c2ccc(F)c(C)c2)NC(=O)NC1c1ccc(O)c(O)c1 (stereo not given),nt,8,69*,0.9,nt,0.3
COC(=O)c1ccc2nc(C(F)(F)F)[nH]c2c1,15,45,34,0.6,-11,0.7
COc1cc(CNC2CCCCCC2)cc(OC)c1,4,-1,37,1,5,0.6
CCn1c(SCC(=O)Nc2nc3ccccc3s2)nc2c(c1=O)SC(C)C2 (stereo not given),15,98*,97*,0,-1,0
CCc1nc2c(nnn2Cc2ccc(F)cc2)c(=O)[nH]1,15,10,88*,0.9,-2,0.1
CC1CCCC(NC(=O)COC(=O)c2ccc3ccccc3n2)C1C (stereo not given),-1,40,62*,0.6,-15,0.4
Cc1ccc2[nH]c(=O)c(C(c3nnnn3C(C)(C)C)N(Cc3ccco3)CC3CCCO3)cc2c1 (stereo not given),-21,4,9,1,-9,0.9
N#Cc1cc2sc3nnc(-c4ccncc4)n3c2cc1C#N,nt,65*,92*,0.3,nt,0.1
CCN(CC)C(=O)C(=O)c1cccn1-c1cccc(-n2cccc2C(=O)C(=O)N(CC)CC)c1C#N,-11,32,36,0.7,5,0.6
Cc1ccc(C2CC(=O)Nc3cc4c(cc32)OCO4)o1 (stereo not given),-12,26,84*,0.7,-10,0.2
COc1cc(OC)cc(C(=O)NCC(=O)N2CCCCC2)c1,-14,-24,1,1.2,-9,1
CCSc1nc2ccccc2n1CCC(=O)O,-11,-12,3,1.1,-9,1
Cc1ccc(S(=O)(=O)N(C)CC(=O)NCc2ccncc2)cc1,24,80*,90*,0.2,-33,0.1

# Source: PubChem
